# Measured values from the supplement of paper PMC11732987, “Enantioselective OTUD7B fragment discovery through chemoproteomics screening and high-throughput optimisation” (Communications Chemistry, 2025).
# Values without a mark were called inactive.
# What was measured:
# Experiment in all cases: log2 ratio of Biotin-Ahx-Ub-VS probe labelling (fragment/DMSO); higher = less target engagement (more negative = stronger competition), active = hit call of the paper (q ≤ 0.05, log2 ratio ≤ -1)
# Settings in all cases: compound concentration: 200 uM; treatment time: 3 h
# ALG13 = molecular target: T1, ALG13 (UniProt Q9NP73)
# T1 sequence (whole entry): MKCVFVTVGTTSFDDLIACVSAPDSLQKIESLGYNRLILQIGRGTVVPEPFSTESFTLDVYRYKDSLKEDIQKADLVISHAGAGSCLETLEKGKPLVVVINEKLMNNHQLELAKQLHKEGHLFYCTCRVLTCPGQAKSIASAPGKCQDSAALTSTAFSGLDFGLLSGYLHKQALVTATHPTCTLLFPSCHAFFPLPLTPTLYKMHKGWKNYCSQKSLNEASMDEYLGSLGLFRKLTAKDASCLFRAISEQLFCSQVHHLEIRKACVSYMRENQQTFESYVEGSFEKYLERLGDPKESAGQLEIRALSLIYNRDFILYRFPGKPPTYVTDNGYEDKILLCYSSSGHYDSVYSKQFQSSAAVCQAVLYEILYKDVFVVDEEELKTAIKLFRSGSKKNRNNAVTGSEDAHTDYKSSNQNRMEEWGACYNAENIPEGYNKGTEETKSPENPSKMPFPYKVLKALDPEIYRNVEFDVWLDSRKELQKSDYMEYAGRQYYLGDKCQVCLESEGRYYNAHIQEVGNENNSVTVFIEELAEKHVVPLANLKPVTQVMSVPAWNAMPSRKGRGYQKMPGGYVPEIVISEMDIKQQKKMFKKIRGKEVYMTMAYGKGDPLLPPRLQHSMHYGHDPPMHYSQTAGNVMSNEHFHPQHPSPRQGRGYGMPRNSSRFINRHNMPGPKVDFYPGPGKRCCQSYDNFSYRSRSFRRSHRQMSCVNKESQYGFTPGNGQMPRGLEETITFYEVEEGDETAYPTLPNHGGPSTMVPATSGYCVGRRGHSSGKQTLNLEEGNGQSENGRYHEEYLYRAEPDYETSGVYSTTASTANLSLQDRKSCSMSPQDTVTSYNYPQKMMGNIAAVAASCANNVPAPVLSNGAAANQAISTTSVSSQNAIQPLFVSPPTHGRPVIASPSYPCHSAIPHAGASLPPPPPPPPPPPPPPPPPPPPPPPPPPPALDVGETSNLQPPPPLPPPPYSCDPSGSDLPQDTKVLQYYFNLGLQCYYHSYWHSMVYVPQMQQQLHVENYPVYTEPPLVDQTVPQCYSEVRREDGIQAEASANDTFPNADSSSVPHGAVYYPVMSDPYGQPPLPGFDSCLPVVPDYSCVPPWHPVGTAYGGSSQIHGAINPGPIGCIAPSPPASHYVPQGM
# Procedure, shortened: (§1)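 HEK293T lysate (495 µg per sample, in Tris/CHAPS/IGEPAL buffer with protease inhibitors) was treated in triplicate with fragment at 200 µM or with DMSO for 3 h. It was then treated with Biotin-Ahx-Ub-VS (0.5 µM final) for 1 h. Labelled DUBs were NeutrAvidin-enriched, digested with LysC and trypsin, and run by diaPASEF LC-MS/MS. Spectronaut label-free quantities were global-median-normalised. Values are average log2 ratios fragment/DMSO by unpaired t-test, using proteins with ≥2 unique peptides.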
# ATXN3 = ATXN3 (UniProt P54252)
# Procedure, shortened: as §1
# BAP1 = molecular target: T2, BAP1 (UniProt Q92560)
# T2 sequence (whole entry): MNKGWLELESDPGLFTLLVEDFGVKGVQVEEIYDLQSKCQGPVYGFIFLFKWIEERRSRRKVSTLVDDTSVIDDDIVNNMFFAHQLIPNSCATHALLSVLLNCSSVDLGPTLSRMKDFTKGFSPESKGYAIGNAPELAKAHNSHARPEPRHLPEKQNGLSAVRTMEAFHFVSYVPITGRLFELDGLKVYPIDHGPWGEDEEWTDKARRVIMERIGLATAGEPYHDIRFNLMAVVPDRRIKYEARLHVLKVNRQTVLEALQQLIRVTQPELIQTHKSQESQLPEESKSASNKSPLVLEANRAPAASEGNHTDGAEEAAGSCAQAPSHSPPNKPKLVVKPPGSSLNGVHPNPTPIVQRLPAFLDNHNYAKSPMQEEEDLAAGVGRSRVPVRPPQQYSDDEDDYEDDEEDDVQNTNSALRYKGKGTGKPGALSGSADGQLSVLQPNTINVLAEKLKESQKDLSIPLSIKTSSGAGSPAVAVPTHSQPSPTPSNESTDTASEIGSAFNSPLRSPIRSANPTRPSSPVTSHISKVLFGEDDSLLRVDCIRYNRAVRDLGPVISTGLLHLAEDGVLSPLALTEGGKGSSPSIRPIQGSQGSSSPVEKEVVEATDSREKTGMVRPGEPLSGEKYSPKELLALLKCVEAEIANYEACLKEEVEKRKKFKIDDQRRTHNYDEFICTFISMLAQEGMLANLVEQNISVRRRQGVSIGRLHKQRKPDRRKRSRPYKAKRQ
# Procedure, shortened: as §1
# EIF3F = EIF3F (UniProt O00303)
# Procedure, shortened: as §1
# EIF3H = EIF3H (UniProt O15372)
# Procedure, shortened: as §1
# FAM105A = molecular target: T3, FAM105A (UniProt Q9NUU6)
# T3 sequence (whole entry): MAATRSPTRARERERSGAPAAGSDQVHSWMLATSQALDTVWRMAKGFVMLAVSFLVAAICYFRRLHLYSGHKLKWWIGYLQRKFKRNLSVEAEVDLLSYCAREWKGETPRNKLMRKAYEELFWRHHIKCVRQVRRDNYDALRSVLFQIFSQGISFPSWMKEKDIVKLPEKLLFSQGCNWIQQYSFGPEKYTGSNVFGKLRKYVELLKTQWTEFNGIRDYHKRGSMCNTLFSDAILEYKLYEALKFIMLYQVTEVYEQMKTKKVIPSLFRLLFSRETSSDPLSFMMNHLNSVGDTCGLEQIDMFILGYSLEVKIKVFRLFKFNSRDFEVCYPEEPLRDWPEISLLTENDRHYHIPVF
# Procedure, shortened: as §1
# OTUB1 = OTUB1 (UniProt Q96FW1)
# Procedure, shortened: as §1
# OTUD4 = molecular target: T4, OTUD4 (UniProt Q01804)
# T4 sequence (whole entry): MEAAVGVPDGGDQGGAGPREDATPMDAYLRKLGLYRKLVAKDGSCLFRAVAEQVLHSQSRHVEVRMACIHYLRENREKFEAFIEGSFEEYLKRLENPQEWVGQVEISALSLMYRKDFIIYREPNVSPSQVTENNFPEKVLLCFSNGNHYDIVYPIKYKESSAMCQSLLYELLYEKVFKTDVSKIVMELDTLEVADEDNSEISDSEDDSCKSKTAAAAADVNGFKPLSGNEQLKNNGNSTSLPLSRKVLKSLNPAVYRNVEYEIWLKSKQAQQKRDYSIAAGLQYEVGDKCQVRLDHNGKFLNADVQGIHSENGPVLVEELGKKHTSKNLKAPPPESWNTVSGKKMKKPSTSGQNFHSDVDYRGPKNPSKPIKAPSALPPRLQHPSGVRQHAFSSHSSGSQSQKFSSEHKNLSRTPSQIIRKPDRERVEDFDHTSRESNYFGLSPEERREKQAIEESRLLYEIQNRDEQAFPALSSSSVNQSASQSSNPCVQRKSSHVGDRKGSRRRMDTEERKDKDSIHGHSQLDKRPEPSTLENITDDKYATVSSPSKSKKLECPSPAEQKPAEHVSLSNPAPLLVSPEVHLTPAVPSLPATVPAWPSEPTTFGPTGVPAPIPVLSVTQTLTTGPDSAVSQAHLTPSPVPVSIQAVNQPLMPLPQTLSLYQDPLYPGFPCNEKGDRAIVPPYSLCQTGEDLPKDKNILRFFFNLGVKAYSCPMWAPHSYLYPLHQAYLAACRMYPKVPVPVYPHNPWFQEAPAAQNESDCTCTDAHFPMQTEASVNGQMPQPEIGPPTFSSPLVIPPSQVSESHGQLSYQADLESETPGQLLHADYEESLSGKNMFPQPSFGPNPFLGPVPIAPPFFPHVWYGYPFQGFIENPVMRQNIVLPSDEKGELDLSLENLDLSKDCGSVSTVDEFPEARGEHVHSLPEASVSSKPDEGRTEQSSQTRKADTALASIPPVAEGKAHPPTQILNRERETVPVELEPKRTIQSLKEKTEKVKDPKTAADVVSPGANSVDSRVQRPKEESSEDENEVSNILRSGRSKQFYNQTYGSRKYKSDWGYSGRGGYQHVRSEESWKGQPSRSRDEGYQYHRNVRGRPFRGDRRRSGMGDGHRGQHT
# Procedure, shortened: as §1
# OTUD5 = molecular target: T5, OTUD5 (UniProt Q96G74)
# T5 sequence (whole entry): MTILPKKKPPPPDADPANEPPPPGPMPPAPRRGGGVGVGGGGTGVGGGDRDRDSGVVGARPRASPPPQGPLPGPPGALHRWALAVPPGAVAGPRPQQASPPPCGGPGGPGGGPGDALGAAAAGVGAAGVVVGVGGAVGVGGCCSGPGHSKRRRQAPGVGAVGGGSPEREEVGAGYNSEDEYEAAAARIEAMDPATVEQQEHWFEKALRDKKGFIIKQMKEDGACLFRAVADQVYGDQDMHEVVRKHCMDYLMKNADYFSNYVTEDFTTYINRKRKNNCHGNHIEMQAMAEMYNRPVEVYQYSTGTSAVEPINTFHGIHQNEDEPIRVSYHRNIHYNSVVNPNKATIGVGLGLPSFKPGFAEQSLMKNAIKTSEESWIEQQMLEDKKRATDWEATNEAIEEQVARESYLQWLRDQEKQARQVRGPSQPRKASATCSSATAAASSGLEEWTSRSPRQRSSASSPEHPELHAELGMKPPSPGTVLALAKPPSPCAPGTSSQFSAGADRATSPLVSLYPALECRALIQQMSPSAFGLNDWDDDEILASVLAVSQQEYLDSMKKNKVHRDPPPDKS
# Procedure, shortened: as §1
# EIF3H, sequence (O15372 whole entry): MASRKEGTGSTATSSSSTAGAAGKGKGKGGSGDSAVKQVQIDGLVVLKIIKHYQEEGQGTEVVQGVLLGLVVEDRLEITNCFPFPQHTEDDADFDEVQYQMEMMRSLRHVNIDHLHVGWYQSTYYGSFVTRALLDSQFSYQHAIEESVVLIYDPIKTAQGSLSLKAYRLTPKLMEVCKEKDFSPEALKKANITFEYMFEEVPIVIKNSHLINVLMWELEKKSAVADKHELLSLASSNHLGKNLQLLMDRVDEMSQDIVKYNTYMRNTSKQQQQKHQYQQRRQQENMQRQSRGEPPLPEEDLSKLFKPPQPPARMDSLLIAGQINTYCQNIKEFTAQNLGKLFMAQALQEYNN
# EIF3F, sequence (O00303 whole entry): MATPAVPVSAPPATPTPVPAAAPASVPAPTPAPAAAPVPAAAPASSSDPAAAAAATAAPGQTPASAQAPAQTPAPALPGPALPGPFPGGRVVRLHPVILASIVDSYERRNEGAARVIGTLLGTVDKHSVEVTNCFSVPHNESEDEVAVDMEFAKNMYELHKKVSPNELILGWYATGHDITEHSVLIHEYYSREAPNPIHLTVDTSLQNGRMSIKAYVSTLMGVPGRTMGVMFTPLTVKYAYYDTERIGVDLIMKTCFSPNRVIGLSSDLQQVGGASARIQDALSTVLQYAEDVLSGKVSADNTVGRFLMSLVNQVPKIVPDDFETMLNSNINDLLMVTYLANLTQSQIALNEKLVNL
# ATXN3, sequence (P54252 whole entry): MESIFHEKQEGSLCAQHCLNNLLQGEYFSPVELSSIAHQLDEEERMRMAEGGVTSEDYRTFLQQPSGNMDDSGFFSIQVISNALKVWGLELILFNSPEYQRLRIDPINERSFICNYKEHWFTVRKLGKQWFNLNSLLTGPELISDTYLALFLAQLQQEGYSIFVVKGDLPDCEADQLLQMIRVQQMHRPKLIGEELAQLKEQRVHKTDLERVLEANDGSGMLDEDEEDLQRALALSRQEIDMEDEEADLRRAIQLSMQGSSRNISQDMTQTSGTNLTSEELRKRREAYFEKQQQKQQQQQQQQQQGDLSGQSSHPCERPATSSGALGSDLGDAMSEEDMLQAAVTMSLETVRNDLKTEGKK
# OTUB1, sequence (Q96FW1 whole entry): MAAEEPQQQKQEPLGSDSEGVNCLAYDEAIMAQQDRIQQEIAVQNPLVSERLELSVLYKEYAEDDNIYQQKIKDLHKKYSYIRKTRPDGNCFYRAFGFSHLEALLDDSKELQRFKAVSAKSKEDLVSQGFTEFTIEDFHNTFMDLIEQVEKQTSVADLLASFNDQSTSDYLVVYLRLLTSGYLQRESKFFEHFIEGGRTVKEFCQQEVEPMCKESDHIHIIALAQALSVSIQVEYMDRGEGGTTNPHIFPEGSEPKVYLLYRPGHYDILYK
smiles,measurement,setting,value
Cc1cccc(N(CCC#N)C(=O)CCl)c1C,log2 ratio of Biotin-Ahx-Ub-VS probe labelling,ALG13,-0.29
same,log2 ratio of Biotin-Ahx-Ub-VS probe labelling,ATXN3,0.0325
same,log2 ratio of Biotin-Ahx-Ub-VS probe labelling,BAP1,-0.645
same,log2 ratio of Biotin-Ahx-Ub-VS probe labelling,EIF3F,-0.0896
same,log2 ratio of Biotin-Ahx-Ub-VS probe labelling,EIF3H,0.111
same,log2 ratio of Biotin-Ahx-Ub-VS probe labelling,FAM105A,-0.0506
same,log2 ratio of Biotin-Ahx-Ub-VS probe labelling,OTUB1,0.00102
same,log2 ratio of Biotin-Ahx-Ub-VS probe labelling,OTUD4,-1.76 (active)
same,log2 ratio of Biotin-Ahx-Ub-VS probe labelling,OTUD5,-0.19
